Laboratory results: PubChem BioAssay
A number with no mark means an inactive call. No rule for the calls is given here.

system: Aerobactin synthetase IucA (Klebsiella pneumoniae, hypervirulent); experiment: biochemical IucA inhibition screen of LOPAC library by absorbance (AID 1346212); conditions: IucA enzyme assay, absorbance (OD) readout; hits give low values;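 tested at 8 µM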;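 also: 100% = no compound wells and 0% = no enzyme wells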

| Structure (SMILES) | remaining activity |
| --- | --- |
| CCCC(=O)NCCc1c2n(c3ccc(OC)cc13)CCCc1ccccc1-2 | 116% |
| CCCCCC(O)c1cccc(OCc2ccc3ccccc3n2)c1 (stereo not given) | 98.9% |
| N#CC(C#N)=C(N)/C(C#N)=C/c1cc(O)c(O)c(O)c1 | 87.7% |
| O=C(Cc1ccc(Cl)c(Cl)c1)OCCN1CCCC1 | 117% |
| COc1cc2c(CCNC(C)=O)c[nH]c2cc1O | 92.2% |
| O=C(O)CCC/C=C\C[C@@H]1[C@@H](/C=C/[C@H](O)C2Cc3ccccc3C2)[C@@H](F)C[C@@H]1O | 97.7% |
| CN1CCN(c2nc3cc(C(F)(F)F)ccc3n3cccc23)CC1 | 94.3% |
| CC[N+](CC)(CC)CC(=O)Nc1c(C)cccc1C | 113% |
| CCCCCCCC/C=C\CCCCCCCC(=O)NCCO | 98.7% |
| COc1ccc(/C=C/C(=O)Nc2ccccc2C(=O)O)cc1OC | 92.2% |
| CCCC1O[C@@H]2C[C@H]3[C@@H]4CCC5=CC(=O)C=C[C@]5(C)[C@H]4[C@@H](O)C[C@]3(C)[C@]2(C(=O)CO)O1 (stereo not given in full) | 115% |
| CCN(CC)CC#CCOC(=O)C(O)(c1ccccc1)C1CCCCC1 (stereo not given) | 118% |
| c1ccc2c(c1)CC(N1CCN(c3cccc4c3OCCO4)CC1)C2 | 108% |
| O=C(Nc1nc2ccccc2n1CCN1CCOCC1)c1cccc([N+](=O)[O-])c1 | 120% |
| C[N+](C)(C)CCOP(=O)(O)OP(=O)([O-])OC[C@H]1O[C@@H](n2ccc(N)nc2=O)[C@H](O)[C@@H]1O | 115% |
| C(=C\c1ccccc1)/CN1CCN(C(c2ccccc2)c2ccccc2)CC1 | 113% |
| N[C@@H](Cc1c[nH]c2ccc(O)cc12)C(=O)O | 99.1% |
| CCN(CC)CCOC(=O)c1cc(Cl)c(N)cc1OC | 103% |
| CN1CCN(CC/C=C2/c3ccccc3Sc3ccc(S(=O)(=O)N(C)C)cc32)CC1 | 99.4% |
| Nc1ncnc2c1nc(Sc1ccc(Cl)cc1)n2C1OC2COP(=O)(O)O[C@@H]2[C@@H]1O (stereo not given in full) | 108% |

| Structure (SMILES) | remaining activity |
| --- | --- |
| CCCCCC[C@@H]([C@@H](C)O)n1cnc2c(N)ncnc21 | 99.4% |
| OC1(c2ccc(Cl)cc2)CCN(Cc2c[nH]c3ccccc23)CC1 | 112% |
| COCC(=O)O[C@]1(CCN(C)CCCc2nc3ccccc3[nH]2)CCc2cc(F)ccc2[C@@H]1C(C)C | 128% |
| CC(C)C[C@H](NC(=O)[C@@H](O)[C@H](N)Cc1ccccc1)C(=O)O | 108% |
| Cc1oncc1C(=O)Nc1ccc(C(F)(F)F)cc1 | 110% |
| CC[C@H](CO)Nc1nc(NCc2ccccc2)c2ncn(C(C)C)c2n1 | 123% |
| Fc1ccc(C(OCCCc2cnc[nH]2)c2ccc(F)cc2)cc1 | 111% |
| c1cnc2c(c1)ccc1cccnc12 | 101% |
| C[C@]12CC[C@@H]3c4ccc(O)cc4CC[C@H]3[C@@H]1CCC2=O | 103% |
| O=c1cc(O)cc(/C=C/c2ccc(O)c(O)c2)o1 | 93.8% |
| N=c1c[n+](N2CCOCC2)[n-]o1 | 108% |
| Cc1nc(N=Nc2ccc(C(=O)O)cc2)c(COP(=O)(O)O)c(C=O)c1O | 110% |
| CC(=O)N1CCN(c2ccc(OC[C@H]3CO[C@](Cn4ccnc4)(c4ccc(Cl)cc4Cl)O3)cc2)CC1 | 121% |
| c1ccc(C(NCCNC(c2ccccc2)c2ccccc2)c2ccccc2)cc1 | 117% |
| COc1ccccc1N1CCN(CCCCNC(=O)c2ccc3ccccc3c2)CC1 | 118% |
| O=C(O)CN(CCN(CC(=O)O)CC(=O)O)CCN(CC(=O)O)CC(=O)O | 90.9% |
| O=C1Nc2ccc(I)cc2/C1=C/c1cc(Br)c(O)c(Br)c1 | 113% |
| CN(C)CC[C@@H](c1ccc(Cl)cc1)c1ccccn1 | 117% |
| CCCNC[C@H](O)COc1ccccc1C(=O)CCc1ccccc1 | 91.3% |
| Oc1ccc(C2CNCCc3c2cc(O)c(O)c3Cl)cc1 (stereo not given) | 94.3% |
